Measurements from PubChem BioAssay (EPA / NIEHS).
More than one record can exist for a structure, and the calls need not agree. The source made the active and inactive calls. How the source made its calls: active means hit-call score of the fitted dose curve at least 0.9, where 1 is the maximum; inactive means score below 0.9.

Assays:
[1] = biological target: Transcription factor E2F1 (Homo sapiens) (UniProt Q01094); assay: ATG_E2F_CIS: Attagene CIS-FACTORIAL HepG2 Assay for human E2F Transcription Factor 1 (AID 2282935); details: HepG2 Attagene cis-reporter, E2F reporter RNA transcripts; actives raise or lower the signal
Sequence of Transcription factor E2F1 (Homo sapiens) (Q01094 whole entry, looked up): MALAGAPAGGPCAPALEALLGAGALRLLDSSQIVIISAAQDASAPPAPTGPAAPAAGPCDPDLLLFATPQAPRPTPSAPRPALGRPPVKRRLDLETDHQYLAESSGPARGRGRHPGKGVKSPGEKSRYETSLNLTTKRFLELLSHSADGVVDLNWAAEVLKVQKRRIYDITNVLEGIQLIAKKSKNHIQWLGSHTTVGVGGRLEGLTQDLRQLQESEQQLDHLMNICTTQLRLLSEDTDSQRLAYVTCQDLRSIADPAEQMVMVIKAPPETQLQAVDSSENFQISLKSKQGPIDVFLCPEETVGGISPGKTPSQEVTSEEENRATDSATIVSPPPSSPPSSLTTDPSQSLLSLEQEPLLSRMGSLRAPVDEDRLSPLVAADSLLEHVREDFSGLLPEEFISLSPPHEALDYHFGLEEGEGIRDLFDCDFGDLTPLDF
In short: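 Gain or loss of reporter transcript, fitted against DMSO, reflects E2F1-driven transcription. Transiently transfected HepG2 dosed 24 h before RNA isolation. Quantified by fluorescent RT-PCR products separated by capillary electrophoresis.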

[2] = ATG_E_Box_CIS: Attagene CIS-FACTORIAL HepG2 Assay for human Enhancer Box (E-box) (AID 2282936); details: HepG2 E-box cis-reporter transcription, actives raise or lower the signal
In short: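 E-box-driven reporter transcripts measured in transiently transfected HepG2 after 24 h exposure: RNA reverse-transcribed, PCR-amplified, fluorescently labelled, digested and resolved by capillary electrophoresis. Gain or loss relative to DMSO.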

[3] = ATG_M_61_CIS: Attagene CIS-FACTORIAL HepG2 Assay for M61 Transcription Factor (Internal Marker) (AID 2282937); details: HepG2 Attagene CIS-FACTORIAL M61 internal marker reporter; actives raise or lower the signal
In short: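 Human liver HepG2, transient MRTU transfection (cis promoter elements), 24 h compound. Total RNA → oligo(dT) RT → PCR → FAM label → HpaI → CE. Internal background marker; bidirectional fitting, DMSO = baseline.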

[4] = ATG_EGR_CIS: Attagene CIS-FACTORIAL HepG2 Assay for human Early Growth Response 1 (EGR1) (AID 2282938); details: HepG2 Attagene CIS-FACTORIAL EGR reporter mRNA; actives raise or lower the signal
In short: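 Transient transfection of human HepG2 with multiple cis-regulated reporter units, chemical exposure 24 h, total RNA isolated. Reverse transcription, PCR, fluorescent labelling and capillary electrophoresis quantify reporter transcripts; activity fitted bidirectionally against DMSO.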

[5] = ATG_M_19_CIS: Attagene CIS-FACTORIAL HepG2 Assay for M19 Transcription Factor (Internal Marker) (AID 2282939); details: HepG2 Attagene CIS-FACTORIAL M19 internal marker reporter; actives raise or lower the signal
In short: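 Signals come from fluorescence of labelled reporter-specific PCR fragments resolved by capillary electrophoresis, following 24 h treatment of HepG2 cells transfected with cis-promoter reporter units; activity was fitted in both directions relative to DMSO.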

[6] = ATG_ERE_CIS: Attagene CIS-FACTORIAL HepG2 Assay for Estrogen Response Element (ERE) (AID 2282940); details: HepG2 ERE cis-reporter, Attagene RNA transcript; actives raise or lower the signal
In short: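 Fluorescence of capillary-separated, FAM-labelled reporter cDNA fragments indicates reporter mRNA levels in HepG2 cells exposed to chemicals for 24 h. Transient transfection with cis-regulated units; data fitted in both directions against DMSO.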

[7] = ATG_Ets_CIS: Attagene CIS-FACTORIAL HepG2 Assay for human Erythroblast Transformation Specific (ETS) (AID 2282941); details: HepG2 ETS cis-reporter transcription, actives raise or lower the signal
In short: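 Endogenous transcription factor activity read as reporter mRNA via RT-PCR and capillary electrophoresis, with gain or loss fitted bidirectionally against DMSO. Human HepG2 liver cells, transiently transfected CIS reporter constructs, 24 h exposure.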

[8] = biological target: Hepatocyte nuclear factor 3-beta (Homo sapiens) (UniProt Q9Y261); assay: ATG_FoxA2_CIS: Attagene CIS-FACTORIAL HepG2 Assay for human Forkhead box A2 (FOXA2) (AID 2282942); details: HepG2 cis-reporter transcription factor activity, 24 h; actives raise or lower the signal
Sequence of Hepatocyte nuclear factor 3-beta (Homo sapiens) (Q9Y261 whole entry, looked up): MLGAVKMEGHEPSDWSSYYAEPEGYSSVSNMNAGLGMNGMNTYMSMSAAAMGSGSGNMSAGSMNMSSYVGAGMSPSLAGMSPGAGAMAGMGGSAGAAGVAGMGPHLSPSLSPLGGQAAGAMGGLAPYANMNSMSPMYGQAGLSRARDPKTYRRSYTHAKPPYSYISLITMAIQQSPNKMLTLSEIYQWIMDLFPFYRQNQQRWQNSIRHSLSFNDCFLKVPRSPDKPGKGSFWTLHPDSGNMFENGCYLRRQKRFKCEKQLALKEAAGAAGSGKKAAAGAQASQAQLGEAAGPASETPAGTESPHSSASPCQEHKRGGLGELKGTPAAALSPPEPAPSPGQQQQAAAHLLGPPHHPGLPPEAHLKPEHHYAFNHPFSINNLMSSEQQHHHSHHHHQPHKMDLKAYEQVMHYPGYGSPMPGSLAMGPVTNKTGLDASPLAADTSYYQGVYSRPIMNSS
In short: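 Transient MRTU transfection of HepG2 liver cells; 24 h treatment; total RNA → oligo(dT) RT → PCR → FAM primer extension → HpaI cut → CE. Bidirectional fit vs DMSO.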

[9] = ATG_FoxO_CIS: Attagene CIS-FACTORIAL HepG2 Assay for human Forkhead box O (FoxO) (AID 2282943); details: HepG2 Attagene cis-reporter, FoxO element, mRNA; actives raise or lower the signal
In short: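 Endogenous transcription factor activity read from multiplexed cis-promoter reporter transcripts in transiently transfected HepG2, 24 h after dosing. Reporter RNA measured via RT-PCR plus capillary electrophoresis of FAM-labeled products; gain or loss relative to DMSO.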

[10] = ATG_GATA_CIS: Attagene CIS-FACTORIAL HepG2 Assay for human GATA Binding Protein (AID 2282944); details: HepG2 GATA cis-element reporter, Attagene multiplex mRNA; actives raise or lower the signal
In short: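 After transfecting HepG2 cells with multiple cis-regulated reporter units, chemicals are dosed for 24 h; isolated RNA undergoes RT-PCR and fluorescent labeling before capillary electrophoresis, with activity expressed against DMSO.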

Measured: AC50

CCc1ccc(C(c2ccc(CC)cc2)C(Cl)Cl)cc1
active: [6] 40.1 µM
inactive: all other assays above

CCCCCCOC(=O)c1ccccc1O
not listed: [6]
inactive: all other assays above

O=C(O)C(F)(F)C(F)(F)C(F)(F)F
not listed: [6]
inactive: all other assays above

O=P(O)(O)OCCC(F)(F)C(F)(F)C(F)(F)C(F)(F)C(F)(F)C(F)(F)F
not listed: [6]
inactive: all other assays above

CCCCCCCCC(F)(F)C(F)(F)C(F)(F)C(F)(F)C(F)(F)C(F)(F)F
not listed: [6]
inactive: all other assays above

O=C(OCCOCCOCCOC(=O)c1ccccc1)c1ccccc1
active: [6] 0.62 µM
inactive: all other assays above

OC[C@@H](O)[C@@H](O)[C@H](O)[C@@H](O)CO
not listed: [6]
inactive: all other assays above

COC(=O)C1CCC(C(=O)OC)CC1 (stereo not given)
active: [6] 20.5 µM
inactive: [1] | [2] | [3] | [5] | [6] | [7] | [8] | [9] | [10]

CC(Cc1ccc(O)c(O)c1)C(C)Cc1ccc(O)c(O)c1 (stereo not given)
active: [1] 33.4 µM | [4] 20.5 µM
not listed: [6]
inactive: all other assays above

C=CC/C=C/C/C=C/C/C=C/C
not listed: [6]
inactive: all other assays above

O=C(O)C(F)(F)C(F)(F)C(F)(F)C(F)(F)C(F)(F)C(F)(F)C(F)(F)C(F)(F)C(F)(F)C(F)F
not listed: [6]
inactive: all other assays above

O=C(C=Cc1ccccc1)OCC=Cc1ccccc1
not listed: [6]
inactive: all other assays above

O=S(=O)(OCCOC(F)(F)F)C(F)(F)F
not listed: [4]
inactive: all other assays above

FC(F)(F)C(F)(F)C(F)(F)C(F)(F)C(F)(F)CCI
active: [6] 51.2 µM
inactive: all other assays above

FC(F)(F)C(F)(F)C(F)(F)C(F)(F)C(F)(F)C(F)(F)C(F)(F)I
active: [6] 5.59 µM
not listed: [4]
inactive: all other assays above

CCN(CC)c1ccc2c(C)cc(=O)oc2c1
not listed: [6]
inactive: all other assays above

CCCCC(CC)COP(=O)(O)OCC(CC)CCCC (stereo not given)
not listed: [6]
inactive: all other assays above

CS(C)(=O)=O
not listed: [6]
inactive: all other assays above

OCCCC(F)(F)C(F)(F)C(F)(F)F
not listed: [6]
inactive: all other assays above

O=C(O)C(F)(F)C(F)(F)C(F)(F)C(F)(F)C(F)(F)C(F)(F)C(F)(F)C(F)(F)C(F)(F)C(F)(F)C(F)(F)C(F)(F)C(F)(F)F
inactive: all assays above

C=CC(F)(F)C(F)(F)C(F)(F)C(F)(F)C(F)(F)C(F)(F)C(F)(F)C(F)(F)F
not listed: [6]
inactive: all other assays above

FC(F)(I)C(F)(F)C(F)(F)C(F)(F)I
not listed: [6]
inactive: all other assays above

Cc1cccc(N(C)C)c1
not listed: [6]
inactive: all other assays above

C=C(C)C(=O)OCCC(F)(F)C(F)(F)C(F)(F)C(F)(F)C(F)(C(F)(F)F)C(F)(F)F
not listed: [4] | [6]
inactive: all other assays above
